Measured values from PubChem BioAssay (NCI).
About 83,000 compounds went through this panel and 20% of them were active in at least one assay; those are over-represented in the sample as a whole.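 Assay: single dose, 48 h. Readout: percent growth (0 = no net growth; negative = cell death). Active: <10.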 Activity calls are given as the source filed them.

Legend:
Test in all cases: NCI-60 one-dose screen, 48 h (100 = growth as untreated, 0 = no growth, -100 = all killed)
Conditions in all cases: 10 µM unless noted
[1] = test system: T-47D breast
[2] = test system: BT-549 breast
[3] = test system: MDA-MB-435 melanoma
[4] = test system: SW-620 colon
[5] = test system: MCF7 breast
[6] = test system: HCT-116 colon
[7] = test system: HCC-2998 colon
[8] = test system: KM12 colon

Measured: growth

COc1cc(-c2cc(-c3ccc(N(C)C)cc3)nc(N3CCOCC3)c2C#N)cc(OC)c1OC
inactive: [1] 29.5% | [2] 47.2% | [4] 42.5% | [5] 36.2% | [6] 12.3% | [7] 19.8% | [8] 28.3%
active: [3] 4.97%

O=C1Nc2ccccc2/C1=C\c1c(-c2ccccc2)nc2ccccn12
inactive: [1] 38.1% | [2] 45.3% | [4] 21.2% | [5] 19.6% | [6] 20.6% | [7] 107% | [8] 23.3%
active: [3] -42%

COc1cc(C2C3CC4CCCC[C@H]4N3[C@@]3(C(=O)Nc4cc(Cl)ccc43)C2C(=O)c2nc3ccccc3[nH]2)cc(OC)c1OC (stereo not given in full)
inactive: [1] 36.3% | [2] 76% | [3] 53.1% | [4] 60.5% | [5] 30.4% | [6] 34.7% | [7] 69.9% | [8] 60.6%

COc1ccc(/C=N/NC(=O)c2cnn3c2NC(c2ccccc2)C3)cc1OC (stereo not given)
inactive: [1] 56% | [2] 42.3% | [4] 44.4% | [5] 29.6% | [6] 22% | [7] 67% | [8] 44.6%
active: [3] 0.386%

O=C(/C=C(O)/C=C/c1ccc(SC(F)(F)F)cc1)/C=C/c1ccc(SC(F)(F)F)cc1
inactive: [1] 78% | [2] 82.5% | [3] 79.2% | [4] 89.1% | [5] 52.1% | [6] 17.7% | [7] 101% | [8] 81.9%

O=C1Nc2ccccc2/C1=C\c1c(-c2ccc(F)cc2)nc2ccccn12
inactive: [1] 60.6% | [2] 69.6% | [4] 64.5% | [5] 62.8% | [6] 64.2% | [7] 130% | [8] 46.3%
active: [3] -21.1%

Cc1ccc(S(=O)(=O)Nn2c3c(cc(-c4nc5ccccc5s4)c2=O)CCCCCC3)cc1
inactive: [1] 96.4% | [2] 109% | [3] 103% | [4] 99.6% | [5] 91.3% | [6] 98% | [7] 115% | [8] 101%

CCCCC[n+]1ccc(SCC(=O)N(C)c2ccc(Oc3ccccc3)cc2)c2ccccc21
inactive: [1] 68.5% | [2] 130% | [3] 98.1% | [4] 86.4% | [5] 95.7% | [6] 92.8% | [7] 100% | [8] 102%

CN(C)CCn1c2ccc(Br)cc2c2nc3ccccc3nc21
inactive: [1] 38.4% | [2] 84.4% | [3] 41.8% | [4] 17.5% | [5] 19.7% | [6] 18.2% | [7] 47.3% | [8] 35%

C#CCNC(=O)c1cccc2c1cc(C)n2-c1nc2c(c(NCc3ccccc3)n1)CCCC2
active: [1] -11.6% | [2] -38.7% | [3] -61.3% | [4] -4.61% | [5] -0.959% | [6] -41.5% | [7] -84.2% | [8] -43.6%

CCN1C(=O)/C(=C/C(=O)OC)S/C1=N\NC(=O)c1cc2ccc1/C=C\c1ccc(cc1)/C=C\2
active: [4] 8.79%
inactive: [1] 94.2% | [2] 92.3% | [3] 99.3% | [5] 43.7% | [6] 49.5% | [7] 105% | [8] 85%

O=Cc1cc2ccccc2nc1Oc1ccc(C(F)(F)F)cc1
inactive: [1] 83.7% | [2] 99.7% | [3] 103% | [4] 67% | [5] 48.1% | [6] 102% | [7] 108% | [8] 92.4%

COc1ccc(/C=C/c2nc(Nc3cccc(NC(C)=O)c3)c3ccccc3n2)cc1
inactive: [1] 70% | [2] 92.1% | [3] 85.2% | [4] 92.1% | [5] 49.9% | [6] 81.3% | [7] 88.4% | [8] 83.2%

CCN1C(=O)N(CC)C2Nn3c(s/c(=C\c4ccc(OC)cc4)c3=O)=NC21 (stereo not given)
inactive: [1] 48.8% | [2] 62.9% | [4] 25.5% | [5] 21% | [6] 29.4% | [7] 95.7% | [8] 37.8%
active: [3] -26.9%

CCOC(=O)C1=C(C)NC(SCc2cc(=O)oc3ccc(F)cc23)=N[C@@H]1c1cccc2ccccc12
inactive: [1] 82.4% | [2] 102% | [3] 99.1% | [4] 101% | [5] 84.3% | [6] 76.9% | [7] 105% | [8] 97.7%

COc1cccc(-c2nc3occn3c2-c2ccnc(NCCNS(=O)(=O)c3ccc(C(F)(F)F)cc3)n2)c1
inactive: [1] 41.1% | [2] 96.5% | [3] 70.4% | [4] 113% | [5] 80.9% | [6] 92.9% | [7] 133% | [8] 98.9%

COc1cc(NCCCCCNC(C)(C)C)c2ncccc2c1
inactive: [1] 19.9% | [2] 109% | [3] 94.6% | [4] 96.7% | [6] 101% | [7] 97.5% | [8] 95.4%
active: [5] -54.4%

CC(C)=CCC[C@](C)(O)[C@H]1CC[C@]2(C)[C@@H]1CC[C@@H]1[C@@]3(C)C/C(=C/c4ccccc4)C(=O)C(C)(C)[C@@H]3CC[C@]12C
inactive: [1] 87.4% | [2] 100% | [3] 90.3% | [4] 80.4% | [5] 94.6% | [6] 85.1% | [7] 98.8% | [8] 90%

O=C(/C=C/c1ccc(Cl)cc1)c1ccc(NC(=O)N2CCN(c3cc4c(cc3F)c(=O)c(C(=O)O)cn4C3CC3)CC2)cc1
inactive: [1] 76.4% | [2] 52.2% | [3] 98.8% | [4] 97.2% | [5] 22.6% | [6] 11.8% | [7] 102% | [8] 85.8%

COc1ccc(/C=C(\C#N)n2nc3cccc(F)c3n2)cc1
inactive: [1] 90.5% | [2] 109% | [3] 77.4% | [4] 103% | [5] 89.5% | [6] 101% | [7] 107% | [8] 93.7%

CC1(C)CC[C@]2(C(=O)O)CC[C@]3(C)C(=CC[C@@H]4[C@@]5(C)Cc6c([nH]c7ccccc67)C(C)(C)[C@@H]5CC[C@]43C)[C@@H]2C1
inactive: [1] 49.5% | [2] 61.5% | [3] 79.3% | [4] 23.1% | [5] 19.4% | [7] 38.7% | [8] 17.7%
active: [6] 8.26%

N=C1C(c2nc3ccccc3s2)=C(O)CN1c1cc(Cl)cc(Cl)c1
inactive: [1] 97% | [2] 71.3% | [3] 41.6% | [4] 54.8% | [5] 148% | [6] 46.5% | [7] 85.8% | [8] 64.7%

N#Cc1c(NCc2ccccc2I)sc2c1CCCCC2
inactive: [1] 73.3% | [2] 102% | [3] 99.9% | [4] 97.2% | [5] 80% | [6] 90.3% | [7] 113% | [8] 96.6%

COc1cc2c(c(O)c1Br)C(=O)c1c(O)cc(C[C@H](C)O)cc1[C@H]2[C@H]1c2cc(C[C@H](C)O)cc(O)c2C(=O)c2c1cc(OC)c(Br)c2O
inactive: [2] 17.3% | [4] 18.2% | [6] 10.1% | [7] 26%
active: [1] 8.03% | [3] 9.24% | [5] 8.05% | [8] 9.13%

N#CC1=C(N)Oc2c(ccc3ccccc23)C1c1ccccc1Cl (stereo not given)
active: [3] -41.2%
inactive: [1] 66.5% | [2] 20.7% | [4] 21.9% | [5] 16.8% | [6] 11.9% | [7] 17.7% | [8] 12.8%

Cc1cc(C(=O)/C=C/c2ccc[nH]2)ccc1-n1ccc(C(F)(F)F)n1
active: [2] -35% | [8] -14%
inactive: [1] 85% | [3] 97.4% | [4] 96.6% | [5] 82.7% | [6] 88.5% | [7] 108%

CN(C)c1ccc(C2C(C#N)=C(/N=C/c3ccccc3)Oc3c2ccc2ccccc32)cc1 (stereo not given)
inactive: [1] 83.1% | [2] 69.6% | [4] 41% | [5] 54.3% | [6] 56.5% | [7] 104% | [8] 58.8%
active: [3] 4.53%

C#CCNC(=O)[C@]1(C)CC[C@]2(C)CC[C@@H]3C(=CC[C@H]4[C@@]3(C)CC[C@H]3C(C)(C)C(=O)CC[C@]43C)[C@@H]2C1
inactive: [1] 77.1% | [2] 101% | [3] 97.3% | [4] 105% | [5] 83.3% | [6] 81% | [7] 101% | [8] 92.3%

COc1cc2c(c(OC)c1OC)CCC(c1cccc(NC(=O)c3cccc(Br)c3)c1)O2 (stereo not given)
inactive: [1] 72.5% | [2] 103% | [3] 87.4% | [4] 93.2% | [5] 89% | [6] 72.2% | [7] 99.7% | [8] 95.2%

CCOC(=O)c1cc(C(=O)c2ccc(OC)cc2)n2ccc(/C=C/c3cc[n+](CC(=O)c4ccc(OC)cc4)cc3)cc12
inactive: [1] 36.3% | [2] 86% | [3] 77% | [7] 36.7% | [8] 91.9%
active: [4] 5.72% | [5] -62.6% | [6] 3.01%
